Most compounds without a hit are left out; they make up all but 0.8% or so of the library.
PI4K2A inh: qHTS for small molecular inhibitors of PI4K2A; 420,000 compounds, 0.13% hits; purified PI4K2A, ADP-Glo luminescence, 1 h; stronger effect = lower value; activity change, negative = inhibition, % at 76.9 µM; Phosphatidylinositol 4-kinase type 2-alpha (Homo sapiens), Q9BTU6; in the data active = activity change below about -50%; inconclusive = mostly about -30% to -49%;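 note: -100% = wells without enzyme as full effect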
Target sequence (Q9BTU6 whole entry, looked up): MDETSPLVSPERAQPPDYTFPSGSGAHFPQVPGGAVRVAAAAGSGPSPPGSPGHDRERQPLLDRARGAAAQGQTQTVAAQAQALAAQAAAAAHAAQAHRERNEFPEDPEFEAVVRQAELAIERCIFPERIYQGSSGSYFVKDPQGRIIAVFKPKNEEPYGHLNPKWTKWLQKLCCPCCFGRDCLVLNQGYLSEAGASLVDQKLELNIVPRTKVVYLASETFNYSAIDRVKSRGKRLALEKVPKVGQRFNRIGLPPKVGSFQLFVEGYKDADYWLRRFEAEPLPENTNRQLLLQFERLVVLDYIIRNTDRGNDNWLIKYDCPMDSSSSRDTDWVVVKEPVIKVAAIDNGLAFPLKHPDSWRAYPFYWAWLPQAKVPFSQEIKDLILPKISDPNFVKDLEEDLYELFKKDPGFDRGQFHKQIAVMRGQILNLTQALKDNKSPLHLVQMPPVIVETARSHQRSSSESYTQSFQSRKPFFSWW
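Compounds are screened against recombinant PI4K2A using PI as substrate and ATP, the latter dispensed at 300 microM. Reactions run one hour at ambient temperature before ADP-Glo detection; full inhibition defined by wells lacking enzyme.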
FEN1 inh: qHTS Assay for the Inhibitors of Human Flap endonuclease 1 (FEN1). Potency, µM (highest dose often 114 µM), for the others: at the highest dose activity change, negative = inhibition, actives largely listed as inhibitors. 390,000 compounds, 0.35% hits. Recombinant FEN1 flap cleavage, fluorescence, 15 min. AID 588795, 2011; note: potency is the fitted concentration of half-maximal effect; nearly all actives have a fitted effect of over 65% in size
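Read-out was taken twice, immediately and after 15 min, following addition of 50 nM substrate to 10 nM FEN1 that had sat with test compound for 15 min at room temperature. Curves came from a four-parameter Hill model.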
TDP1 inh: qHTS Assay for Inhibitors of Tyrosyl-DNA Phosphodiesterase (TDP1); recombinant TDP1, AlphaScreen DNA substrate cleavage; Potency, µM (highest dose often 130 µM), for the others: at the highest dose activity change, negative = inhibition, most hits filed as inhibitors; 350,000 compounds, 0.28% hits; AID 485290, 2010; note: potency is the fitted concentration of half-maximal effect; nearly all actives have a fitted effect of over 40% in size
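Compounds were preincubated with Tdp1 (1 nM final) for 15 min at room temperature before substrate (15 nM final) started a 5 min reaction; beads (10 ug/ml final) were then added for 10 min before AlphaScreen detection.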
Tb PFK block: qHTS Assay to Find Inhibitors of T. brucei phosphofructokinase | T. brucei PFK, ADP-Glo luminescence | ATP-dependent 6-phosphofructokinase (Trypanosoma brucei brucei), O15648 | 330,000 compounds, 0.17% hits | AID 485367, 2010 | Potency, µM (highest dose often 57.5 µM), inactives show top-dose activity, negative = inhibition, actives largely listed as inhibitors;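 note: potency is the fitted concentration of half-maximal effect; 0% = uninhibited 1x PFK enzyme wells and -100% = no-enzyme wells; nearly all actives have a fitted effect of over 60% in size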
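PFK 1.25 nM, F6P 0.5 mM, ATP 0.1 mM, 0.1 M TEA pH 8.0, 5 mM MgCl2, 0.01% Tween20, 0.1% BSA; 45 min RT. ADP-Glo readout. qHTS titration up to 57 uM; curves fitted, compounds curve-classed.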
APE1 inh: qHTS Assay for Inhibitors of the Human Apurinic/apyrimidinic Endonuclease 1 (APE1) | recombinant APE1, TAMRA/BHQ-2 abasic DNA cleavage fluorescence | Potency, µM (series often up to 65.8 µM), without a hit: at the highest dose activity change, negative = inhibition, actives largely listed as inhibitors | 350,000 compounds, 0.35% hits | AID 2517, 2012;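 note: potency is the fitted concentration of half-maximal effect; plate controls were vehicle for no effect and reference inhibitor for full effect; nearly all actives have a fitted effect of over 55% in size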
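Endonuclease cleavage of a quenched abasic-site DNA duplex (50 nM) by APE1 (0.75 nM) was tracked by TAMRA dequenching. Compounds were preincubated with enzyme 15 min at room temperature; data normalized to buffer-only and DMSO wells plus NSC13755 control.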
Tb PGK inh: qHTS Assay to Find Inhibitors of Phosphoglycerate Kinase | Phosphoglycerate kinase, glycosomal (Trypanosoma brucei brucei), P07378 | PGK/GAPDH coupled, Kinase-Glo luminescence, 60 min | Potency, µM (highest dose often 57.5 µM), for inactives: at the highest dose activity change, negative = inhibition, most hits filed as inhibitors | 380,000 compounds, 0.043% hits; note: potency is the fitted concentration of half-maximal effect; nearly all actives have a fitted effect of over 60% in size
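Luminescent ATP detection (Kinase-Glo Plus) follows a 60-minute room-temperature incubation, with wells lacking PGK as controls. Buffer: 100 mM TEA (pH 7.6), 5 mM MgCl2, 0.01% Tween-20. Coupling enzyme GAPDH (100 nM final) supplies unstable 1,3-BPG in-well.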
* = called active by the depositor; i = inactive; ? = inconclusive; / = not tested or not shown; ! = a repeat was not active; [ ] = dose if it differs, or a comment. Unless noted, calls come from the whole dose curve; as a rule, active = well fitted curve in the direction sought with a large enough effect; inconclusive = small, poorly fitted or top-dose-only effect, or another doubt; inactive = no such curve, though single readings can be large; an effect the other way counts as inactive or inconclusive. Unless noted, % is set by controls: 0 for no effect and ±100 for the full control effect.

SMILES	PI4K2A inh	FEN1 inh	TDP1 inh	Tb PFK block	APE1 inh	Tb PGK inh
Cc1nc2cc(-c3ccccc3)sc2c(=O)n1N	-80*	-17%	-8%	-30%	-3%	10µM*
O=Cc1ccc(-c2cccs2)s1	1	0%	/	/	/	-9%
COc1cc(C2CC(=O)Nc3cc4c(cc32)OCO4)cc(OC)c1O (configuration not stated)	-8	-3%	-6%[12.3 µM]	/	/	-2%
CC(=C/C=C/C(C)=C/C=C/C=C(C)/C=C/C=C(C)/C=C/C(=O)O)/C=C/C(=O)O	/	/	-6%	/	?	/
Cc1ccc(NS(=O)(=O)c2ccc3c(c2)N(C)C(=O)CO3)cc1C	/	/	1%	/	/	/
c1cn(-c2cc(-c3ccc4c(c3)OCO4)ncn2)cn1	/	/	/	/	8.9µM*	/
COc1ccc(Cl)cc1C(=O)OCC(=O)c1c(N)n(C)c(=O)n(C)c1=O	-71*	/	/	/	/	-10%
COc1ccc(-[n+]2c(C)cc(/C=C3\Sc4ccccc4N3C)cc2C)cc1	1	22µM*	5%	-5%	1%	7%
O=c1c(O[C@@H]2O[C@H](CO)[C@@H](O)[C@H](O)[C@H]2O)c(-c2ccc(O)c(O)c2)oc2cc(O)cc(O)c12	/	/	3%	?	?	/
CCN1C=CC(=C2C(=O)c3ccccc3C2=O)C=C1	-52*	-1%	4%	?	-4%	?
Clc1cccc(OCCn2ccnc2)c1	2	2%	7%	27µM*	-3%	1%
COc1cccc(C2=NCCc3cc4c(cc32)OCO4)c1OC	0	0%	3%	7%	2%	-5%
CCCCC[n+]1cccc2c3ccccc3ccc21	-3	-12%	13%	6%	?	-6%
O=C(O)CCCC[P+](c1ccccc1)(c1ccccc1)c1ccccc1	2	/	/	/	/	/
CC(C)NC(=O)c1ccc(C=O)cc1	0	/	/	/	/	/
COc1ccc(CCC(=O)O)c(O)c1	3	-27%	/	-14%	16µM*	?
CC(C)[C@H](NC(=O)C1CCC(CNC(=O)[C@@H]2CCCN2C(=O)OC(C)(C)C)CC1)C(=O)O (some centres not stated)	-3	4%	/	-2%	-3%	-11%
COc1ccc(CN(Cc2ccccc2)C(=O)c2ccccc2O)cc1COc1ccc(NC(C)=O)cc1	/	/	-13%	/	/	/
N#Cc1c(-c2cccc(Cl)c2)no[n+]1[O-]	/	/	/	/	-7%	/
CCCOc1ccc(N)cc1N	-58*	?	7%	-2%	-10%	-6%
CCC(=O)NC(c1ccco1)c1cc([N+](=O)[O-])c2cccnc2c1O (configuration not stated)	/	/	2%	/	/	/
Cc1ccc(C(=O)N/N=C/c2cccc(OC(=O)/C=C/c3ccco3)c2)cn1	3	-1%	/	?	14µM*	-7%
CCC(C)n1c(NC(=O)c2ccccc2)c(C#N)c2nc3ccccc3nc21 (configuration not stated)	-56*	?	-5%	-5%	-4%	-7%
COc1cccc(/C=C2\CCc3ccccc3C2=O)c1	-69*	-14%	3%	-22%	-3%	?
Cc1cc2c(s1)c1cnn(Cc3ccc(C(C)C)cc3)c(=O)c1n2C	/	/	-3%	/	/	/
SMILES	PI4K2A inh	FEN1 inh	TDP1 inh	Tb PFK block	APE1 inh	Tb PGK inh
CCOC(=O)c1c2c3c(cccc3[nH]c1=O)C(=O)c1ccccc1-2	-2	-15%	3%	1%	-1%	6%
O=c1c2c3c(sc2n(CCN2CCCC2)c(=O)n1Cc1ccco1)CCCCC3	-5	-10%	12%	3%	2%	2%
COc1ccc(-c2cc3nc(C)n(N)c(=O)c3s2)cc1	-87*	-15%	/	-27%	-12%	4.5µM*
CC(c1ccccc1)N1CC[C@H]2C=CC[C@@H](C(=O)Nc3cccc(Cl)c3)[C@H]2C1=O (some centres not stated)	2	/	/	/	/	/
Cc1onc(-c2ccccc2)c1C(=O)Cl	-4	/	/	/	/	/
Nc1ccc(C(=O)OCC(O)CO)cc1 (configuration not stated)	4	/	/	/	/	/
CCNc1nc(NCC)n2c(SCC(=O)Nc3cccc(F)c3)nnc2n1	-2	5%	-4%	?	12µM*	-8%
Oc1ccc(CNc2ccccc2F)c2cccnc12	-4	6%	8%	-2%	58%	-4%
CSC1=NSC2=NC(=O)/C(=C\c3coc4ccccc4c3=O)C(=N)N12	2	79µM*	-3%	0%	-10%	-1%
CC[n+]1c(/C=C/N(C)c2ccccc2)n(-c2ccccc2)c2ccc(-c3nc4ccccc4s3)cc21	-5	40µM*	9%	17%	?	9%
CCN(CC)c1ccc(/C=C2\C(=O)c3ccc(C(=O)O)cc3C2=O)cc1	-16	40µM*	-5%	2%	?	-22%
Cc1cnc(CNC(=O)CC2C(=O)NCCN2Cc2ccccc2C(F)(F)F)cn1 (configuration not stated)	-61*	3%	5%	3%	28%	-9%
C=C(NC(=O)C(=C)NC(=O)c1csc(C2=N[C@@H]3c4csc(n4)[C@H]4NC(=O)c5csc(n5)[C@H]([C@](C)(O)[C@@H](C)O)NC(=O)[C@H]5CSC(=N5)C(=CC)NC(=O)C([C@@H](C)O)NC(=O)c5csc(n5)[C@]3(CC2)NC(=O)[C@H](C)NC(=O)C(=C)NC(=O)[C@H](C)NC(=O)C([C@@H](C)CC)NC2C=Cc3c([C@H](C)O)cc(nc3C2O)C(=O)O[C@@H]4C)n1)C(N)=O (some centres not stated)	/	/	/	/	5%[21 µM]	/
Cc1ccc(/C=C(\C#N)C(=O)Nc2ccc(Br)cc2)o1	-1	-8%	6%[12.3 µM]	/	/	/
COc1ccc(OC)c(NC(=O)C(=O)/C=C(\O)c2cc(OC)ccc2OC)c1	-5	40µM*	5%	2%	-6%	i
OC[C@@H]1[C@@H](c2ccc(Cl)cc2)C(c2cccc(Cl)c2)=NN1c1ccccc1	1	-1%	40µM*!	4%	-7%	0%
O=C(O)c1cccc(-n2cccc2C=C2C(=O)c3ccccc3C2=O)c1	-28	50µM*	/	11%	?	-10%
Cc1ccc(CNC(=O)CSc2ccsc2[N+](=O)[O-])cc1	3	4%	0%	-3%	12%	2%
O=C(Nc1ccccc1C(=O)OCc1cc(=O)n2ccsc2n1)c1ccccc1Cl	0	0%	-4%	/	/	-9%
Cn1c(-c2ccc(Br)o2)nc2ccccc21	-56*	-2%	6%	-19%	1%	?
Cc1c(Br)c(O)c(Br)c(O)c1/C=N/n1c(-c2ccccc2)n[nH]c1=S	1	35µM*	/	-12%	44%	-22%
